Bioassay records (PubChem)
This is one part of a sample in which hits are shown more often than they occur.
Shiga inhibitor: blocks Shiga toxin action in Vero cells. Vero cells, Shiga toxin protein synthesis inhibition reporter. inhibition, % at 38.7 µM. 290,000 compounds, 9.2% hits. AID 2315; in the data active = inhibition mostly above about 28%, no sharp cut-off; inactive = mostly below about 43%; also: 0% is about no effect
AmpC inh no detg: AmpC beta-lactamase inhibition without detergent | Potency, µM (highest dose often 57.1 µM), without a hit: top-dose activity change, negative = inhibition, most hits filed as inhibitors | AID 485341 | P00811 | 330,000 compounds, 0.52% hits | AmpC nitrocefin hydrolysis, absorbance 480 nm, 0.0001% Triton;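 also: potency is read from the fitted curve at half-maximal effect; plate controls were no compound for no effect and no enzyme for full effect; nearly all actives have a fitted effect of over 20% in size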
Target sequence (P00811 whole entry, looked up): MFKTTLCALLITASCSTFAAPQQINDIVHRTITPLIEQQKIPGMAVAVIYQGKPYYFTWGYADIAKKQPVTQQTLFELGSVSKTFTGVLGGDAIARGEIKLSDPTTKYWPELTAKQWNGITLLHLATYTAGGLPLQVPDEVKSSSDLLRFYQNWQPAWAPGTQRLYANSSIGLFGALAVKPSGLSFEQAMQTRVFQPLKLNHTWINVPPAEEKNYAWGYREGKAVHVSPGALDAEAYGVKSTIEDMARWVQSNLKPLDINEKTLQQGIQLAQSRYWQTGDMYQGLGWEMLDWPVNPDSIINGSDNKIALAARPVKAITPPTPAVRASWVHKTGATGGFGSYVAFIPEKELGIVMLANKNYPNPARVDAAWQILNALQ
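AmpC (5.3 nM in the dispensed reagent) in 20 mM phosphate pH 7.0 with 0.01% (detergent screen) or 0.0001% Triton X-100 was preincubated with compounds for 15 min at room temperature. Nitrocefin was then added from an 800 uM solution, and hydrolysis was followed at 480 nm.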
CHX counter: affects cycloheximide protein synthesis inhibition readout, counter-screen; cell reporter, cycloheximide protein synthesis inhibition counterscreen; max response, %; 300,000 compounds, 12% hits; in the data active = max response mostly above about 13%, no sharp cut-off; inactive = mostly below about 14%; also: read at 38.3 µM for the half of the compounds with a filed dose; 0% is about no effect
NS1 function inh: influenza NS1 inhibition. Potency, µM (doses to about 46.1 µM), inactives show top-dose activity, positive = more growth. 270,000 compounds, 0.4% hits; calls by dose curve; also: potency is read from the fitted curve at half-maximal effect; actives are rising curves; nearly all actives have a fitted effect of over 50% in size
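Growth recovery, yeast-based: influenza A NS1 expressed in S. cerevisiae causes slow growth, and suppressors are detected by OD600. The parent strain without NS1 is used as positive control.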
AmpC detergent: blocks E. coli AmpC beta-lactamase in detergent assay; AmpC hydrolysis of nitrocefin, absorbance 480 nm, 0.01% Triton; 370,000 compounds, 0.041% hits; AID 485294; P00811; Potency, µM (top dose mostly 114 µM), for inactives: at the highest dose activity change, negative = inhibition, actives largely listed as inhibitors;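 also: potency is read from the fitted curve at half-maximal effect; 0% = no-compound wells and -100% = no-enzyme wells; nearly all actives have a fitted effect of over 25% in size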
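AmpC (5.3 nM in the dispensed reagent) in 20 mM phosphate pH 7.0 with 0.01% (detergent screen) or 0.0001% Triton X-100 was preincubated with compounds for 15 min at room temperature. Nitrocefin was then added from an 800 uM solution, and hydrolysis was followed at 480 nm.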
* marks the source's active call; other numbers are inactive results; ? = inconclusive; nt = no result given; + = active, no number; [ ] = dose if it differs, or a comment. Unless noted, calls follow the shape of the dose curve; as a rule, active = well fitted curve in the direction sought with a large enough effect; inconclusive = small, poorly fitted or top-dose-only effect, or another doubt; inactive = no such curve, though single readings can be large; an effect the other way counts as inactive or inconclusive.

SMILES	Shiga inhibitor	AmpC inh no detg	CHX counter	NS1 function inh	AmpC detergent
Cc1nc(C#N)c(N/N=C/c2c(F)cccc2Cl)o1	35	-28%	28*	-33%	0%
Cc1cc(NC(=O)C(=O)c2c(C)[nH]c3ccccc23)no1	39	-10%	9	nt	4%
Cc1oncc1C(=O)N1CCCC(CO)(Cc2ccc(F)cc2F)C1 (stereo not drawn)	38	34%	17*	1%	-9%
COc1ccc2nc(C)cc(N/N=C/c3cccc(OC)c3O)c2c1	14	2%	10	-52%	-4%
O=C(CN1CCN(c2ccc(F)cc2)CC1)Nc1nccs1	-4	-10%	-3	4%	-4%
CCCCOC(=O)c1ccc(NC(=O)c2ocnc2C)cc1	11	61%	1	-2%	?
COc1ccc(NC(=O)/C=C/c2c(Cl)nc3ccccn23)cc1	-2	-51%	20*	nt	2%
O=C(CSc1nnc2ccccn12)Nc1ccc2c(c1)OCCO2	130*	-9%	26*	nt	?
CC(C)CC(=O)N(Cc1ccc(F)cc1)C1CCS(=O)(=O)C1 (stereo not drawn)	-6	-3%	-1	-8%	8%
COc1cccc(COC(=O)c2ccc(-c3nnn(Cc4cccc(OC)c4)n3)cc2)c1	nt	nt	nt	nt	-1%
Cc1ccc(N2C(=O)C3C(C2=O)C(C(=O)c2ccc(Cl)cc2)N2CCCC32)cc1 (stereo not drawn)	16	-27%	14	-4%	1%
CCc1c(O)nc(SCC(=O)Nc2ccccc2)n(-c2ccccc2)c1=O	-17	-24%	-9	?	?
CCOC(=O)c1sc(NC(=O)c2ccccc2OC)nc1C	69*	-7%	24*	0%	?
O=C(NC(=O)N1CCCCC1)c1ccccc1	20	-21%	14*	7%	-11%
Cc1cccc(NC(=O)CNC(=O)c2cccs2)n1	nt	-14%	nt	nt	-17%
COc1cccc(CC(=O)Nc2ncc(C)s2)c1	24	-17%	11	5%	-1%
O=C(NCCc1c[nH]c2ccccc12)c1cc2sccc2n1Cc1ccccc1	-4	-31%	-2	19%	-11%
COc1ccc(OC)c(/C=N/N=C2\SCC(=O)N2Cc2ccco2)c1	2	-43%	18*	6%	?
O=C(Nc1ccc(N2CCN(C(=O)c3ccccc3)CC2)cc1)c1ccc2c(c1)OCCO2	62*	6%	55*	?	-5%
CC(C)(C)OC(=O)NCCCCCO	27*	-3%	27*	nt	-15%
Cc1cc(C(=O)N2CCN(c3ccc(F)cc3)CC2)c2c(C)nn(-c3cccc(Cl)c3C)c2n1	nt	nt	nt	nt	6%
Cc1ccc2nc(NC(=O)CN(C)S(=O)(=O)c3ccc(Br)s3)sc2c1	32	-26%	26*	-50%	-1%
CNC(=O)COc1coc(CN2CCN(c3cccc(Cl)c3)CC2)cc1=O	-4	21%	-2	-2%	-9%
CCOC(=O)c1c(C)[nH]c(C(=O)COC(=O)CNC(=O)c2ccccc2Cl)c1C	109*	-7%	56*	-4%	1%
CC(=O)Nc1nc(-c2ccc(Cl)cc2)ns1	+	-60%	64*	-26%	-15%
SMILES	Shiga inhibitor	AmpC inh no detg	CHX counter	NS1 function inh	AmpC detergent
Cc1cccc(-c2nc3c4ccccc4nc(N4CCN(c5ccccc5F)CC4)n3n2)c1	nt	nt	nt	nt	0%
COc1ccc(C(=O)N/N=C(\C)CC(=O)Nc2cccc(C(F)(F)F)c2)cc1	81*	-2%	39*	-2%	12%
CCc1ccc(C(=O)C(C)OC(=O)c2nc3nc(C)cc(C)n3n2)cc1 (stereo not drawn)	nt	15%	nt	nt	-12%
CN1/C(=C\C(=O)c2ccco2)C(C)(C)c2ccccc21	13	-13%	-2	-253%	-13%
COc1ccc(-c2cc(C3C4C=CCCC4(C)C(=O)N3Cc3ccccc3)ccc2F)cc1OC (stereo not drawn)	-5	nt	16	nt	nt
COc1ccc(N=C2SC(CC(=O)Nc3ccccc3F)C(=O)N2Cc2ccco2)cc1 (stereo not drawn)	20	-25%	21*	-7%	-2%
Cc1nc(NC(=S)NC(=O)c2ccccc2)sc1C	69*	-16%	39*	-2%	3%
C/C(=N\Nc1ccccn1)c1ccc(N2CCOCC2)cc1	116*	-21%[11.4 µM]	41*	nt	-15%
CSCC[C@H](NC(=O)[C@@H]1CSC2c3ccccc3C(=O)N21)C(=O)N1CCC[C@H]1CO (stereo partly drawn)	-3	62%	-1	-8%	?
CCOCCc1nn2c(=O)cc(COC(=O)c3ccccc3Br)nc2s1	nt	nt	nt	nt	-3%
CC(C)CN1CCC(=O)N(CCOc2ccccc2)CC1	28*	-4%	28*	9%	-8%
COC(=O)c1sc(-c2ccc(Cl)cc2)cc1N	80*	-26%	66*	-4%	8%
Cc1cc(NS(=O)(=O)c2ccc(NC(=O)Nc3ccc4c(c3)OCO4)cc2)no1	35*	-24%	20	6%	?
Cc1nc(-c2ccc(Cl)cc2)sc1C1(C)CC(c2cccc(F)c2)=NO1 (stereo not drawn)	52*	1%	28*	-3%	2%
Cc1nn(CC(=O)NCCc2cccs2)c(=O)c2nn(-c3ccccc3)c(C)c12	19*	-3%	22*	18%	1%
CC(=O)c1ccc(OCCCC(=O)Nc2cc(Cl)ccc2-n2cncn2)cc1	-3	16%	1	-3%	?
O=C(NC(=S)Nc1ccccc1Br)c1ccc2c(c1)OCO2	60*	-19%	31*	9%	9%
COc1ccc(-c2ccc(SCC(=O)Nc3cccc(C(C)=O)c3)nn2)cc1OC	97*	83%	40*	nt	-6%
COc1ccc(/C=N/NC(=O)OC(C)(C)C)cc1OC	+	-7%	14*	-1%	0%
C=CCNC(=S)NNC(=O)c1ccc(C)c(Cl)c1	-6	-16%	6	2%	6%
CNC(=O)c1cc2ccc(OC)cc2oc1=O	15	-16%	12*	-7%	-8%
COc1ccc(-n2nc(C(=O)NCC(=O)N3CCOCC3)c3ccccc3c2=O)cc1OC	-8	-5%	-2	8%	-7%
CC(C)=NNc1nc(-c2ccccc2)c(C)s1	104*	?	36*	nt	-5%
CC(C)c1ccccc1NC(=O)Nc1ccc(F)cc1F	23	-40%	9.9*	-34%	-5%
COC(=O)C(C)NC(=O)c1cn(-c2ccccc2OC)c(=O)c2ccccc12 (stereo not drawn)	-2	-7%	-2	4%	-3%
Cc1cc(C)n(-c2ncc(-c3ccccc3)nn2)n1	90*	-7%	57*	-64%	?
O=C(Oc1ccc(Cl)c2cccnc12)C12CC3CC(CC(C3)C1)C2	35	-16%	-3	-8%	-6%
Cc1ccc(-c2nc3c4ccccc4ccn3c2CN2CCCCC2)cc1	59*	1%	32*	-1%	-3%
Cn1cc(/C=N/NC(=O)c2ccc(C#N)cc2F)c2ccccc21	18	-24%	-4	nt	?
CC(=O)NC1=NN(C(C)=O)C(c2ccc(C(C)C)cc2)S1 (stereo not drawn)	5	-37%	16*	10%	-17%
